{
  "source": "PubChem BioAssay (NCATS)",
  "note": "Records with an inconclusive call do not appear. A call without a number means that no potency is given here. Values without a mark were called inactive. Calls of active or inactive are those of the source. Calls come from the whole dose curve. Potency is the fitted concentration of half-maximal effect.",
  "data": [
    {"test": "Primary qHTS for inhibitors of MERS-S pseudo-typed particle cell entry (AID 1479149); note: nearly all actives have a fitted effect of over 60% in size", "conditions": "MERS-S pseudotyped particle entry, luciferase; series mostly up to 57.1 µM; activity change, negative = inhibition: at the top concentration", "values": [
      {"smiles": "CNC(=O)c1cnn(-c2nc(N)c3ncn([C@@H]4O[C@H](CO)[C@@H](O)[C@H]4O)c3n2)c1", "outcome": "inactive"},
      {"smiles": "OC[C@H]1O[C@@H](O[C@@H]2[C@@H](CO)O[C@](O)(CO)[C@H]2O)[C@H](O)[C@@H](O)[C@H]1O", "outcome": "inactive"},
      {"smiles": "Cc1cccc(N(C)C(=S)Oc2ccc3c(c2)C2CCC3C2)c1", "note": "(stereo not drawn)", "outcome": "inactive"},
      {"smiles": "CCO[C@@H]1O[C@H](C(COCc2ccccc2)OCc2ccccc2)[C@H](OCc2ccccc2)[C@H]1O", "note": "(stereo partly drawn)", "outcome": "inactive"},
      {"smiles": "CCC(=O)c1ccc(O)cc1", "outcome": "inactive"},
      {"smiles": "C[C@H]1C[C@H]2[C@@H]3CCC4=CC(=O)C=C[C@]4(C)[C@@]3(Cl)[C@@H](O)C[C@]2(C)[C@@]1(O)C(=O)CO", "outcome": "inactive"},
      {"smiles": "CN1[C@@H]2CC[C@H]1CC(NC(=O)n1c(=O)[nH]c3ccccc31)C2", "note": "(stereo partly drawn)", "outcome": "inactive"},
      {"smiles": "CC(=O)OCC1=C(C(=O)O)N2C(=O)[C@@H](NC(=O)CSc3ccncc3)[C@H]2SC1", "outcome": "inactive"},
      {"smiles": "CC(=O)CCC(=O)O", "outcome": "inactive"},
      {"smiles": "CN(C)C(=O)Oc1cccc([N+](C)(C)C)c1", "outcome": "inactive"},
      {"smiles": "C#C[C@]1(OC(C)=O)CC[C@H]2[C@@H]3CCC4=C/C(=N/O)CC[C@@H]4[C@H]3CC[C@@]21CC", "outcome": "inactive"},
      {"smiles": "Cc1cccc(C)c1NC(=O)C(C)N", "note": "(stereo not drawn)", "outcome": "inactive"},
      {"smiles": "CC(=O)/C=C/C=C1/C2CCC(C2)C1(C)C", "note": "(stereo not drawn)", "outcome": "inactive"},
      {"smiles": "CN(C)CCn1nnnc1SCC1=C(C(=O)O)N2C(=O)[C@@H](NC(=O)Cc3csc(N)n3)[C@H]2SC1", "activity change, negative = inhibition": "-36.5%"},
      {"smiles": "CCOC(=O)c1cccc(N)c1", "outcome": "inactive"},
      {"smiles": "O=C1C(CCS(=O)c2ccccc2)C(=O)N(c2ccccc2)N1c1ccccc1", "note": "(stereo not drawn)", "outcome": "inactive"},
      {"smiles": "O=C(O)C(=O)Nc1cccc(-c2nn[nH]n2)c1", "outcome": "inactive"},
      {"smiles": "CC(=C(CCOC(=O)C(C)C)SSC(CCOC(=O)C(C)C)=C(C)N(C=O)Cc1cnc(C)nc1N)N(C=O)Cc1cnc(C)nc1N", "outcome": "inactive"},
      {"smiles": "O=C1c2cccc(O)c2C(=O)c2c(O)cccc21", "outcome": "inactive"},
      {"smiles": "Cc1nnc(C(=O)NC(C)(C)c2nc(C(=O)NCc3ccc(F)cc3)c(O)c(=O)n2C)o1", "activity change, negative = inhibition": "-28.5%"},
      {"smiles": "O=C(CCCN1CCN(c2ccccn2)CC1)c1ccc(F)cc1", "activity change, negative = inhibition": "-6.16%"},
      {"smiles": "CCCc1ncc(C[n+]2ccccc2C)c(N)n1", "outcome": "inactive"},
      {"smiles": "CC1(C)[C@@H]2CC[C@@]1(C)C(=O)C2", "outcome": "inactive"},
      {"smiles": "CCC(=O)O[C@]1(C(=O)SCF)[C@H](C)C[C@H]2[C@@H]3C[C@H](F)C4=CC(=O)C=C[C@]4(C)[C@@]3(F)[C@@H](O)C[C@@]21C", "outcome": "inactive"},
      {"smiles": "C[C@@H]1C[C@H]2[C@@H]3CCC4=CC(=O)C=C[C@]4(C)[C@@]3(F)[C@@H](O)C[C@]2(C)[C@H]1C(=O)CO", "outcome": "inactive"},
      {"smiles": "Cc1[nH]c(=O)c(C#N)cc1-c1ccc2nccn2c1", "outcome": "inactive"},
      {"smiles": "CC1(C)S[C@@H]2[C@H](N=CN3CCCCCC3)C(=O)N2[C@H]1C(=O)O", "outcome": "inactive"},
      {"smiles": "CCN1CCN(c2cc(-c3ccc(F)cc3)c3c(n2)CCCCCC3)CC1", "activity change, negative = inhibition": "-14.1% [at 26.4 µM]"},
      {"smiles": "CC[N+](CC)(CC)CCOC(=O)C(C1CCCC1)C1CCCC1", "activity change, negative = inhibition": "-30.6%"},
      {"smiles": "Cc1c(C)c2c(c(C)c1OC(=O)CCC(=O)OCCO)CC[C@@](C)(CCC[C@H](C)CCC[C@H](C)CCCC(C)C)O2", "activity change, negative = inhibition": "-26.6%"},
      {"smiles": "Cc1c(C(=O)NN2CCCCC2)nn(-c2ccc(Cl)cc2Cl)c1-c1ccc(Cl)cc1", "outcome": "inactive"},
      {"smiles": "CC(O)COc1ccccc1", "note": "(stereo not drawn)", "outcome": "inactive"},
      {"smiles": "Oc1c(Cl)cc(Cl)c(Cl)c1Cc1c(O)c(Cl)cc(Cl)c1Cl", "Potency": "3.55 µM (active)"},
      {"smiles": "COc1nc(C)nc(Cl)c1NC1=NCCN1", "outcome": "inactive"},
      {"smiles": "CN1CCCN=C1/C=C/c1cccs1", "outcome": "inactive"},
      {"smiles": "CCCCN(CCN(CCCC)C(=O)N1CCOCC1)C(=O)N1CCOCC1", "activity change, negative = inhibition": "3.92%"},
      {"smiles": "O=C(O)CCc1nc(-c2ccccc2)c(-c2ccccc2)o1", "outcome": "inactive"},
      {"smiles": "CC(=O)N[C@H]1[C@H]([C@H](O)[C@H](O)CO)OC(C(=O)O)=C[C@@H]1N=C(N)N", "outcome": "inactive"}
    ]}
  ]
}
